The values that follow come from PubChem BioAssay.

Active and inactive are the calls of the source.

The test system of assay [1] is Human papillomavirus type 1a protein E7 (residues 44-93). Nature of the assay: small molecules binding HPV E7 44-93 – biochemical, small-molecule microarray, residues 44-93, 635 nm fluorescence, primary screen (AID 1108).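 Further: E7 fragment applied at 1 µg/mL in TBST for 1 h at 4 C; score combines spot fluorescence with its signal to noise ratio.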 Conditions: fluorescence 635 nm, higher = more signal.
Assay [2] can be described thus: hepatitis C replication reporter changes, two-sided – Huh7 cells, luciferase reporter, HCV replication inhibitor project, primary screen (AID 1109).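 Further: huh7 hepatoma cells harbouring a luciferase neomycin HCV replicon reporter; luciferase luminescence as measure of HCV replicon replication; test concentration not given here.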 Conditions: Huh7 HCV replicon luciferase reporter, 48 h; higher = more signal. Background: A reporter such as luciferase makes a cellular process visible.
For assay [3], the target named is Left-right determination factor 2 (Homo sapiens) (UniProt O00292). Nature of the assay: small molecules binding LEFTY2 protein – biochemical, small-molecule microarray, 635 nm fluorescence scan, primary screen (AID 1110). The conditions noted are these: higher = more signal.
The target in assay [4] is Calmodulin-1 (Homo sapiens) (UniProt P0DP23). Nature of the assay: small molecules binding calmodulin-1 with EGTA – biochemical, small-molecule microarray, Cy5-labelled CALM1, profiling panel (AID 1111).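 Further: labelled calmodulin applied in Tris saline Tween buffer holding calcium plus EGTA and DTT.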 The conditions noted are these: Cy5-CALM1 binding fluorescence, higher = more signal.
For assay [5] the target is unchanged. Nature of the assay: small molecules binding Ca-loaded calmodulin-1 – biochemical, small-molecule microarray, Cy5-labelled CALM1, plus calcium, artefact control for SMM control-protein annotation, profiling panel (AID 1112).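 Further: score merges spot fluorescence with signal to noise from triplicate slides.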 The conditions noted are these: Cy5-CALM1 binding fluorescence, higher = more signal.
A short description of assay [6]: probe aWnt5a binding to arrayed compounds – biochemical, biotinylated probe, 635/667 nm fluorescence, primary screen (AID 1113).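 Further: score merges 667 nm fluorescence intensity with signal-to-noise per printed feature.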 Conditions: small-molecule microarray, higher = more signal.
Assay [7] can be described thus: probe aShh binding to arrayed compounds – biochemical, biotinylated probe, 635/667 nm fluorescence, primary screen (AID 1114).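 Further: probe is biotin-labelled aShh protein from a stem cell growth factor screen; measures binding of labelled protein to compounds printed on the slide; score merges feature fluorescence at 667 nm with signal-to-noise.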 Conditions: small-molecule microarray, higher = more signal.
Assay [8] in a line: probe aNog binding to arrayed compounds – biochemical, biotinylated probe, 635/667 nm fluorescence, primary screen (AID 1115).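 Further: probe is biotinylated aNog protein used at 0.15 µg/mL for 1 h at 4 C; z-score combines 667 nm fluorescence of each spot with its signal to noise.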 Conditions: small-molecule microarray, higher = more signal.
Assay [9] concerns the target Torsin-1A-interacting protein 1 (Homo sapiens) (UniProt Q5JTV8). Nature of the assay: compound microarray binding of lysate hLAP1 – cell lysate, small-molecule microarray, COS7 lysate, 635/667 nm fluorescence, primary screen (AID 1116). Conditions: 635 nm fluorescence, higher = more signal.
The target of assay [10] is Alpha-bungarotoxin (Bungarus multicinctus) (UniProt P60615). Nature of the assay: compounds binding labelled alpha-BTX control protein – biochemical, small-molecule microarray, Alexa647 label, 635/667 nm fluorescence, artefact control for SMM control protein annotation, profiling panel (AID 1117). Conditions: alpha-BTX-A647 binding fluorescence, higher = more signal.
The target in another assay is Albumin (Bos taurus) (UniProt P02769). Nature of the assay: compounds binding labelled BSA control protein – biochemical, small-molecule microarray, Alexa647 label, 635/667 nm fluorescence, artefact control for SMM control protein annotation, profiling panel (AID 1118).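 Further: score merges 667 nm emission intensity and signal-to-noise per printed compound spot.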 The conditions noted are these: BSA-A647 binding, fluorescence 635 nm, higher = more signal.
Assay [11] can be described thus: probe aXIP binding to arrayed compounds – biochemical, NeuroSMM set, 635/667 nm fluorescence, primary screen (AID 1119).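 Further: probe is the protein aXip251-270 applied at 1 µg/mL to compound-printed slides; binding of probe to printed compounds measured as 667 nm fluorescence plus signal to noise.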 Conditions: small-molecule microarray, higher = more signal, called active from +8 up or from −8 down.
The nature of assay [12]: probe aNOTCH3 binding on compound microarray – biochemical, small-molecule microarray, 635/667 nm fluorescence, primary screen (AID 1120).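 Further: probe is a biotin-tagged antibody raised against NOTCH3 rather than NOTCH3 protein; score merges spot fluorescence near 667 nm with spot signal to noise.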 Conditions: higher = more signal.
Assay [13] can be described thus: probe aNOTCH2 binding on compound microarray – biochemical, small-molecule microarray, 635/667 nm fluorescence, primary screen (AID 1121).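 Further: score merges feature fluorescence read at 667 nm with its signal to noise.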 The conditions noted are these: higher = more signal.
Assay [14] addresses Carbonic anhydrase 2 (Homo sapiens) (UniProt P00918). Nature of the assay: compounds binding carbonic anhydrase 2 – biochemical, small-molecule microarray, Alexa647-labelled CAII, profiling panel (AID 1122). Conditions: CAII-A647 binding fluorescence, higher = more signal.
Assay [15] is described as follows: COS7 lysate on small-molecule microarray, probe aHis, 635 nm (AID 1123).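 Further: z-score combines 667nm fluorescence intensity with signal-to-noise per printed compound spot.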 The conditions noted are these: COS7 cell lysate, fluorescence, higher = more signal.
The nature of assay [16]: probe aLAP1 signal on lysate-treated microarray – cell lysate, small-molecule microarray, COS7 lysate, primary screen (AID 1124).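 Further: lysate comes from COS7 cells expressing LAP1 and is applied at 0.3 µg/mL; score merges spot fluorescence near 667 nm with signal-to-noise over triplicate slides.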 Conditions: probe aLAP1, fluorescence, higher = more signal.
Another assay deals with Sam68 (KHDRBS1). Nature of the assay: compounds binding KHDRBS1 protein – biochemical, small-molecule microarray, 635 nm fluorescence, primary screen (AID 1125).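 Further: score merges 667 nm channel intensity with signal to noise over triplicate slides.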 Conditions: higher = more signal.
The subject of assay [17] is Chordin-like protein 2 (CHRDL2). Nature of the assay: compounds binding chordin-like 2 – biochemical, small-molecule microarray, 635 nm fluorescence, primary screen (AID 1126).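 Further: printed compound slides probed with Chrdl2 protein at 4 µg/mL for 1 h at 4 C; score merges 667 nm emission intensity with signal to noise over three replicate slides.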 The conditions noted are these: fluorescence 635 nm, higher = more signal.
The target of assay [18] is Concanavalin-A (Canavalia ensiformis) (UniProt P02866). Nature of the assay: compounds binding concanavalin A lectin – biochemical, small-molecule microarray, Alexa647 label, 635 nm, artefact control for SMM control protein annotation, primary screen (AID 1127).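 Further: z combines 667 nm emission intensity with signal-to-noise across three replicate slides.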 Conditions: ConA-A647 binding fluorescence, higher = more signal.
Sequence of Concanavalin-A (Canavalia ensiformis) (P02866 whole entry, looked up): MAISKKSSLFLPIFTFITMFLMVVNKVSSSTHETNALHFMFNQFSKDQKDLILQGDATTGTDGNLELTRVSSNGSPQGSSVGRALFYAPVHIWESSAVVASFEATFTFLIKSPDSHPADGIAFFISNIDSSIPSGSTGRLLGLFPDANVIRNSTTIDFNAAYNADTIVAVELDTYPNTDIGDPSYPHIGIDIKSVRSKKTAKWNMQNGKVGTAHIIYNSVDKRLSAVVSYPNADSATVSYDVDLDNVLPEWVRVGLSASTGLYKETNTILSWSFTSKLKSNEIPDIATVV

Sequence of Alpha-bungarotoxin (Bungarus multicinctus) (P60615 whole entry, looked up): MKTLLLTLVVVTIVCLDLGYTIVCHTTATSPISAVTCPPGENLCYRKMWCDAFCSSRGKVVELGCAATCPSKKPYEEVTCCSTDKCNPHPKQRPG
Sequence of Left-right determination factor 2 (Homo sapiens) (O00292 whole entry, looked up): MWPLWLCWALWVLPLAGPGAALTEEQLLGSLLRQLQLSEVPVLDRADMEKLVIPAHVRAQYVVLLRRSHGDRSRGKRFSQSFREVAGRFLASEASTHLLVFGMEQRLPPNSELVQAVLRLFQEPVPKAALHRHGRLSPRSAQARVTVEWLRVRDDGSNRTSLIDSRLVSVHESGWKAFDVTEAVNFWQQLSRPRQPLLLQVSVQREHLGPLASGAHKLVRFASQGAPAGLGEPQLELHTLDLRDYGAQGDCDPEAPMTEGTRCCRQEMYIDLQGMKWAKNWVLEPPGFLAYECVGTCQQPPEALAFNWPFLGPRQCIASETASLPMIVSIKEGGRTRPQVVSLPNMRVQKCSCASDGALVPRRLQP
Sequence of Albumin (Bos taurus) (P02769 whole entry, looked up): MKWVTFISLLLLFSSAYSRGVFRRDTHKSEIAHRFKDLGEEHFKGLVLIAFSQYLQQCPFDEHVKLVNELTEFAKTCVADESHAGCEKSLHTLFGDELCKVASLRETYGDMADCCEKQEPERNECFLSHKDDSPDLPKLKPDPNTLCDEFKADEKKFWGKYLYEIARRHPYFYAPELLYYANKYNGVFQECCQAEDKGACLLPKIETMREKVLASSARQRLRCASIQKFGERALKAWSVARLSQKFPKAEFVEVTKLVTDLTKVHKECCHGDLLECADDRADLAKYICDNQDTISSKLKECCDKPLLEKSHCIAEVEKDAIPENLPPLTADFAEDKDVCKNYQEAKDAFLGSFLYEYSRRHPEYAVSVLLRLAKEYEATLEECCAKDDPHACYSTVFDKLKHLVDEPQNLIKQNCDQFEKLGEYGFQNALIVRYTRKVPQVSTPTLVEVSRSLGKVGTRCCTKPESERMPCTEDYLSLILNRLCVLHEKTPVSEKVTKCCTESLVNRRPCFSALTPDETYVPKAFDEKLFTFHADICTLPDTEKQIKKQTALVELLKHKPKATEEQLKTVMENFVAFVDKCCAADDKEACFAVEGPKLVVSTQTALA
Sequence of Torsin-1A-interacting protein 1 (Homo sapiens) (Q5JTV8 whole entry, looked up): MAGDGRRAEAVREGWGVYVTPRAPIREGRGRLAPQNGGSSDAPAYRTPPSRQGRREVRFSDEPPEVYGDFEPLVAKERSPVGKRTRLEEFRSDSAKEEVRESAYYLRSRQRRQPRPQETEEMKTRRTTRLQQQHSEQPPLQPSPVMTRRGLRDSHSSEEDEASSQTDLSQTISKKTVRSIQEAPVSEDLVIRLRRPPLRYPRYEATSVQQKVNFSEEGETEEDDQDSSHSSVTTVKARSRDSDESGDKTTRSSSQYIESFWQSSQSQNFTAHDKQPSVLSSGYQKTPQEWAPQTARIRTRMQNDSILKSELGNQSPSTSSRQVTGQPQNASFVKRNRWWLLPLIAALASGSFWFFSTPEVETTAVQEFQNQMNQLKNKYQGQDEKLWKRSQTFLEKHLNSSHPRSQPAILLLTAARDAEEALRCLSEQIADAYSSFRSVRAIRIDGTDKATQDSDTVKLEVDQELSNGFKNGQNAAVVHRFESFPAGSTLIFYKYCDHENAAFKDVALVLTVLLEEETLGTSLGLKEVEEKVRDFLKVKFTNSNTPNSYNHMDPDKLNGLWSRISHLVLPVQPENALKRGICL

For `COC(=O)[C@]1(CCS(=O)(=O)c2ccccc2)N=C(c2ccc(OCCCO)cc2)O[C@@H]1c1ccccc1CN=[N+]=[N-]`, the composite z-score is 1.41 in [1]; 0.0011 in assay [3]; 0.631 in [4]; -0.48 in assay [5]; 0.0785 in [6]; -0.0035 in assay [7]. Besides, the composite z-score in [8] was 1.02; in assay [9] it was 0.879; in assay [10] it was 0.969; with Albumin (Bos taurus), -0.453; in [12], 0.0357; in assay [13] it was 0.062. The composite z-score in assay [14] was 0.416; in assay [15], 1.95; in assay [16], 0.472; in the assay on Sam68 (KHDRBS1), 1.29; in assay [17], -0.0531; in [18], 0.848. Further, in [2], the z-score was -2.98. Further, the composite Z-score in [11] is -0.139 (inactive).

Take `CC(=O)NCCCC[C@@H]1NC(=O)[C@@H]2C[C@H](C(=O)O)[C@H](c3ccc(O)cc3)N2C1=O`: the composite z-score in [1] was -0.745; in [3] it was -2.7; in assay [4], -0.329; in assay [5] it was 0.104; in assay [6], -0.184; in [7] it was -0.221. Moreover, the composite z-score was -0.33 in [8]; -0.998 in assay [9]; -0.371 in [10]; -0.757 with Albumin (Bos taurus); -0.594 in [12]; -0.1 in [13]. The composite z-score is 0.658 in assay [14]; -0.0142 in [15]; -0.0574 in assay [16]; -1.04 in the assay with Sam68 (KHDRBS1); -0.755 in assay [17]; 0.092 in assay [18]. The compound also came in with a z-score in [2] of 0.117. For the same compound, the composite Z-score in assay [11] is 1.77 (inactive).

With `CN(C)CCCNC(=O)[C@@]1(C)c2ccccc2C(=O)N(Cc2cc(C(F)(F)F)cc(C(F)(F)F)c2)[C@H]1c1ccc(CO)cc1`, the composite z-score in assay [1] is -0.488; in assay [3], -1.31; in assay [4], 0.139; in assay [5], 0.0751; in assay [6], -0.118; in assay [7] it was -0.134. Moreover, the composite z-score in assay [8] is -0.484; in assay [9] it was -0.54; in [10], -0.779; in the assay with Albumin (Bos taurus) it was 0.193; in assay [12], -0.0984; in assay [13], -0.0341. In addition, the composite z-score in assay [14] is 0.485; in [15], 0.155; in [16] it was 0.0017; with Sam68 (KHDRBS1), -0.546; in [17], -1.03; in assay [18], -1.04. Moreover, the z-score in assay [2] is -1.85. Moreover, in assay [11], the composite Z-score was 0.222 (inactive).

Consider `C=C(/C=C/CNS(=O)(=O)c1ccc(C)cc1)[C@H](O)[C@H]1CCCN1S(=O)(=O)c1ccccc1[N+](=O)[O-]`, for which the composite z-score in assay [1] was -0.197; in [3], 0.77; in assay [4] it was -0.115; in [5] it was -0.795; in [6], -0.119; in assay [7], -0.138. The composite z-score in assay [8] was -0.272; in assay [9] it was 0.581; in [10], 0.616; with Albumin (Bos taurus), 0.699; in [12], -0.0932; in [13], -0.138. Besides, the composite z-score was 0.305 in assay [14]; 0.0646 in assay [15]; 0.394 in assay [16]; 0.0808 in the assay on Sam68 (KHDRBS1); 0.547 in [17]; 0.0635 in assay [18]. Besides, the z-score in assay [2] is -2.48. In assay [11], the composite Z-score is -0.327 (inactive).

`CO[C@H]1O[C@H](CO)[C@@H](OC(=O)Nc2ccc(C(F)(F)F)cc2)[C@H](OC(=O)Nc2ccc3c(c2)OCO3)[C@H]1OC(=O)Nc1ccc2c(c1)OCO2`: the composite z-score in [1] is 1.33; in assay [3], 0.0746; in assay [4], 1.84; in [5] it was -0.367; in assay [6] it was 0.0438; in assay [7], 0.0437. Also, the composite z-score in assay [8] amounted to 0.925; in assay [9] it was 2; in assay [10], 0.648; with Albumin (Bos taurus), 0.72; in assay [12], 0.169; in [13], 0.0062. For the same compound, the composite z-score in [14] was 0.767; in [15] it was 2.67; in assay [16], 0.59; in the assay with Sam68 (KHDRBS1), 1.3; in [17] it was -0.146; in assay [18] it was 1.14. Besides, the z-score in assay [2] was -2.79. The composite Z-score in assay [11] is 1.42 (inactive).

Consider `CC1CC/C=C\[C@H]2OC34C=CCN(C(C)C)C(=O)[C@H]3N(CCCCCO)C(=O)[C@@H]4C2C(=O)O1` (stereo not given in full), for which the composite z-score in assay [1] is -0.806; in assay [3] it was -2.15; in [4], -0.329; in assay [5] it was 0.446; in [6], -0.178; in assay [7], -0.206. Moreover, the composite z-score in [8] is 0.179; in assay [9], -0.753; in [10] it was -1.36; in the assay with Albumin (Bos taurus), -1.51; in assay [12], -0.289; in assay [13], -0.153. For the same compound, the composite z-score is 0.939 in [14]; -0.384 in assay [15]; 0.839 in assay [16]; -0.925 in the assay with Sam68 (KHDRBS1); -1.69 in assay [17]; -0.486 in assay [18]. In assay [2], this compound gave a z-score of 0.205. Besides, in assay [11], the composite Z-score is -0.362 (inactive).
